# ChEMBL document CHEMBL3988442, “University of Dundee, Small-Polar-MMV Screening Library” (2021)
# Hit rate of the full screen: of about 66,000 compounds, about 960 (1.5%) showed an effect of 50% or more. The sample holds strong results, similar compounds and a random draw of the others, so the mix is not that of the screen.
# Tested on: Trypanosoma brucei
# Experiment: Trypanosoma brucei 72 hour study
# Type: functional, organism-based
# Design: scale not given: in the data most compounds retested in dose-response had high values
smiles,measurement,setting,value
CCOCCC(=O)N1CCc2cccc(S(=O)(=O)N3CCOCC3)c2C1,Percent Effect,"30 µM, 30.03 µM",-15.51%
CS(=O)(=O)c1ccccc1NCc1ccc(Cn2ccnc2)cc1,Percent Effect,"30 µM, 30.03 µM",-15.33%
CN(Cc1ccccn1)C1CC2(CCN(Cc3cccnc3)CC2)C1.O=C(O)C(F)(F)F.O=C(O)C(F)(F)F.O=C(O)C(F)(F)F,Percent Effect,"30 µM, 30.03 µM",-16.66%
CCCNCc1ccc(OCc2ccc3c(c2)OCCO3)cc1.Cl,Percent Effect,"30 µM, 30.03 µM",56.18%
CCNCc1ccc(OCc2ccc3c(c2)OCCO3)cc1.Cl,Percent Effect,"30 µM, 30.03 µM",-18.34%
CNCc1ccc(OCc2ccc3c(c2)OCCO3)cc1.Cl,Percent Effect,"30 µM, 30.03 µM",-35.77%
Cc1c(C(=O)N2CCCC(n3cccn3)C2)nnn1-c1ccccc1 (stereo not given),Percent Effect,10 µM,-41.06%
same,Percent Effect,"30.3 µM, […]",-3.586%
CNC(=O)CN1CCCC12CCN(Cc1c[nH]cn1)CC2.O=C(O)C(F)(F)F.O=C(O)C(F)(F)F,Percent Effect,"30 µM, 30.03 µM",-41.63%
Cc1ccc(-c2ccc(CC3NCCN(C)C3=O)cc2)cc1.Cl (stereo not given),Percent Effect,"30.3 µM, […]",-13.76%
Cc1ncoc1C(=O)N1CCn2c(COCC3CC3)cnc2C1C (stereo not given),Percent Effect,"30.3 µM, […]",10.54%
Cc1nsc(C(=O)NCCCc2ccccc2)n1,Percent Effect,"30 µM, 30.03 µM",-6.915%
CCc1nc(-c2cncnc2C2CCCNC2)no1.Cl (stereo not given),Percent Effect,"30.3 µM, […]",10%
CCOc1ccc(Cl)cc1C1CCCCN1.Cl (stereo not given),Percent Effect,"30 µM, 30.03 µM",-10.24%
Cc1c(C)n(Cc2ccccn2)c2nc3c(c(N)c12)CCCC3,Percent Effect,"30 µM, 30.03 µM",14.96%
CC(C)Nc1ccnc(N2Cc3cnc(C(C)(C)C)nc3C2)n1,Percent Effect,"30 µM, 30.03 µM",-43.35%
Cc1nn(C)c2nc(-c3ccccn3)nc(NC[C@@H]3CCCO3)c12,Percent Effect,"30 µM, 30.03 µM",-82.13%
COc1ccc(C)cc1NC(=O)Nc1cnc(N2CCCC2)nc1,Percent Effect,"30 µM, 30.03 µM",-9.808%
COc1c(C)cnc(CN(C)C2CCN(C3CCOCC3)CC2)c1C,Percent Effect,"30 µM, 30.03 µM",-11.24%
Cc1ccc(C2COCCN2C(=O)c2ccc(F)c(F)c2)o1 (stereo not given),Percent Effect,"30 µM, 30.03 µM",29.67%
CN(Cc1ccc(C#N)cc1)c1ncc(C(N)=O)cc1Cl,Percent Effect,"30.3 µM, […]",12.46%
Nc1ccc(C(=O)N2CCC(Oc3cccc(C(F)(F)F)c3)CC2)cn1,Percent Effect,"30.3 µM, […]",54.87%
COC(=O)c1ccc2c(-c3ccnc(NCCO)n3)c[nH]c2c1,Percent Effect,"30.3 µM, […]",8.363%
CN(C)c1cccc(C2CCCN2CCCN2CCOC2=O)c1 (stereo not given),Percent Effect,"30.3 µM, […]",100.6%
O=C(NCc1cccs1)[C@H]1CO[C@H]2CCN(C3CCCC3)C[C@H]2C1.O=C(O)C(F)(F)F,Percent Effect,"30.3 µM, […]",-53.03%
Cc1cc(C(=O)N2CC[C@@H](N(C)C)[C@@H]2Cc2ccccc2)no1.O=C(O)C(F)(F)F,Percent Effect,"30.3 µM, […]",3.974%
C/C(Cl)=C/CNC(=O)[C@H]1CC[C@]2(CC1)CN(C)C(=O)c1ccccc1O2,Percent Effect,"30.3 µM, […]",-12.03%
CNC(=O)NC(=O)CN1CCCC(Cc2ccccc2OC)C1 (stereo not given),Percent Effect,"30.3 µM, […]",26.83%
Cc1cc(=O)[nH]c(-n2nc(-c3ccccc3)cc2N)n1,Percent Effect,"30 µM, 30.03 µM",-3.849%
O=C1CC2(CCN(Cc3ccoc3)CC2)CN1Cc1cc(F)cc(F)c1,Percent Effect,"30 µM, 30.03 µM",-15.51%
Cc1ccc(NC(=O)c2cc(S(=O)(=O)N3CCCCC3)c[nH]2)cc1F,Percent Effect,"30 µM, 30.03 µM",-33.42%
Cn1nccc1C(=O)N1CC[C@]2(C[C@H](OCc3ccccn3)CO2)C1.O=C(O)C(F)(F)F,Percent Effect,"30.3 µM, […]",-48.61%
O=C(O)C(F)(F)F.O=C(O)C(F)(F)F.O=C(c1ccncc1)N1CC2(CCNCC2)c2cc(Cl)ccc21,Percent Effect,"30.3 µM, […]",-51.23%
CCCc1nc(NCC(=O)N2CCOCC2)c2c(n1)c(C)nn2CC,Percent Effect,"30.3 µM, […]",-24.9%
CCC(C)Oc1ccc(CNCCc2c[nH]cn2)cc1Cl (stereo not given),Percent Effect,"30 µM, 30.03 µM",-7.702%
CC(=O)c1ccc(NC(=O)c2ccc3c(c2)C2(CCCCC2)CN3)cc1.O=C(O)C(F)(F)F,Percent Effect,"30.3 µM, […]",-13.93%
Cc1cccc(N2CCC3(CCN(C(=O)c4cccnc4)CC3)C2)n1.O=C(O)C(F)(F)F.O=C(O)C(F)(F)F,Percent Effect,"30 µM, 30.03 µM",38.81%
CN(C)CC1COCCN1C(=O)C1(c2cccs2)CCCC1.O=CO (stereo not given),Percent Effect,"30.3 µM, […]",99.83%
CC(C)c1cc(=O)[nH]c(-n2nc(C3CC3)cc2N)n1,Percent Effect,"30 µM, 30.03 µM",99.41%
FC1(F)CCN(Cc2ccncc2)CC12CCN(c1cnccn1)C2.O=C(O)C(F)(F)F.O=C(O)C(F)(F)F.O=C(O)C(F)(F)F (stereo not given),Percent Effect,"30.3 µM, […]",6.608%
Cc1csc2c(N3CCNC(C(=O)Nc4ccc(F)cc4)C3)ncnc12 (stereo not given),Percent Effect,"30 µM, 30.03 µM",72.13%
Cc1cnc(N2CCC3(CCN(CC4CCCC4)C3=O)CC2)nc1.O=C(O)C(F)(F)F,Percent Effect,"30.3 µM, […]",-22.16%
O=C(CN1C[C@H]2C[C@H](OCc3ccccc3)C[C@H]2C1)N1CCOCC1,Percent Effect,"30.3 µM, […]",-15.88%
O=C(Cn1ccc2ccccc21)Nc1cc(N2CCCC2)ncn1,Percent Effect,"30.3 µM, […]",1.206%
COc1ccc(C(=O)NC[C@H]2COCc3nc4cc(C)ccc4n32)cc1,Percent Effect,"30.3 µM, […]",101.3%
Cl.Cl.O=C(NCc1cncc2c1CCN(C1CCOC1)C2)c1ccco1 (stereo not given),Percent Effect,"30.3 µM, […]",-14.18%
CCN1CCCc2cc(-c3cncn3C(C)CN3CCOCC3)ccc21.Cl (stereo not given),Percent Effect,"30.3 µM, […]",-9.571%
Nc1ncc(-c2ccc(F)cc2)c(C2CCCNC2)n1 (stereo not given),Percent Effect,"30.3 µM, […]",1.475%
Cc1nc(C2(O)CCCNCC2)sc1CCOc1ccc(Cl)cc1.Cl (stereo not given),Percent Effect,"30.3 µM, […]",101.5%
CC1=C[C@@H](CN2CCCC2)[C@H](C(C)C)C[C@H]1Cc1nnc(C)o1,Percent Effect,"30 µM, 30.03 µM",17.59%
Cc1nc(C)c(C(=O)N2CCc3nc4c(C)csc4c(=O)n3CC2)s1.Cl,Percent Effect,"30.3 µM, […]",-52.81%
COc1cc2c(c(OC)c1OC)CCN(CCN1CCCCC1)CC2,Percent Effect,"30 µM, 30.03 µM",-20.4%
COc1ccc(OCc2sc(C3(O)CCCNCC3)nc2C)cc1.Cl (stereo not given),Percent Effect,"30.3 µM, […]",57.18%
O=C(c1cc[nH]n1)N1CCCC(c2cc(C(F)(F)F)[nH]n2)C1 (stereo not given),Percent Effect,"30.3 µM, […]",17.05%
CCc1noc(CS(=O)(=O)c2cccc(OC)c2)n1,Percent Effect,"30.3 µM, […]",-11.01%
COCC1CC2(CCN(Cc3cccc(C#N)c3)CC2)CN1C(C)C.O=C(O)C(F)(F)F.O=C(O)C(F)(F)F (stereo not given),Percent Effect,"30 µM, 30.03 µM",-12.65%
Cc1nc(C)n(C2CCCN(C(=O)c3cscn3)C2)n1 (stereo not given),Percent Effect,"30.3 µM, […]",-21.61%
COc1cccc(CNC(=O)CCC2=Nc3ccccc3S(=O)(=O)N2)c1,Percent Effect,"30.3 µM, […]",9.218%
Cc1nc(C)c(COc2ccc(S(=O)(=O)N(C)C)cc2)s1,Percent Effect,"30 µM, 30.03 µM",-44.61%
CC(C)n1ccnc1C1CCN(Cc2ccc(Cl)c(F)c2)CC1,Percent Effect,"30 µM, 30.03 µM",33.49%
Cc1nc(NCc2ccc(F)cc2)cc(C2CCCN2)n1.Cl (stereo not given),Percent Effect,"30.3 µM, […]",-9.094%
O=C(NCc1ccco1)[C@@H]1CCO[C@@H]2CCN(CC3CC3)C[C@@H]21.O=C(O)C(F)(F)F,Percent Effect,"30 µM, 30.03 µM",-21.92%
N#Cc1c2n(c3c(=O)[nH]cnc13)CCCC2,Percent Effect,"30 µM, 30.03 µM",-59.85%
CCO[C@H]1CO[C@@]2(CCCN(S(=O)(=O)c3cccnc3)C2)C1.O=C(O)C(F)(F)F,Percent Effect,"30 µM, 30.03 µM",23.98%
COCCOc1ccccc1CNCC1COC2(CCCC2)O1 (stereo not given),Percent Effect,"30 µM, 30.03 µM",102%
Cc1csc2c(N3CCNC(C(=O)N4CCCC4)C3)ncnc12 (stereo not given),Percent Effect,"30 µM, 30.03 µM",24.45%
O=C(NCCC1COc2ccccc2O1)c1ccc(-c2cn[nH]c2)nc1 (stereo not given),Percent Effect,"30 µM, 30.03 µM",81.06%
Cc1cnc(N)c(C(=O)C2CCN(C(=O)c3ccccc3F)CC2)c1,Percent Effect,"30 µM, 30.03 µM",31.22%
Brc1cccnc1OC1CCNCC1.Cl,Percent Effect,"30 µM, 30.03 µM",-18.95%
Fc1cccc(N2CCCC3(C2)CN(c2ncccn2)CCO3)c1.O=C(O)C(F)(F)F.O=C(O)C(F)(F)F (stereo not given),Percent Effect,"30 µM, 30.03 µM",-26.54%
Cc1nc(-c2ccc(CO)cc2)cc(C2CCNCC2)n1.Cl,Percent Effect,"30.3 µM, […]",-17.1%
CCn1c(CN2CCCC(O)(c3ccc(F)cc3)CC2)cnc1SC.O=C(O)CC(O)(CC(=O)O)C(=O)O (stereo not given),Percent Effect,"30.3 µM, […]",-0.3019%
CCCn1cc(-c2cc(-c3c[nH]cn3)c(C#N)c(N)n2)c(C)n1,Percent Effect,"30 µM, 30.03 µM",58.89%
Cc1cc(C2NC(=O)CN2Cc2ccc(Br)cc2)cc(C)c1O (stereo not given),Percent Effect,"30 µM, 30.03 µM",94.42%
CN(C)c1cccc(C2CCCN2Cc2nnnn2C2CC2)c1 (stereo not given),Percent Effect,"30 µM, 30.03 µM",-5.59%
O=C(O)C(F)(F)F.c1ccc(N2CCCC3(COCCN(c4nccs4)C3)C2)nc1 (stereo not given),Percent Effect,"30 µM, 30.03 µM",23.77%
CN(CCO)CC1COCCN1C(=O)C1CCCCC1.O=CO (stereo not given),Percent Effect,"30 µM, 30.03 µM",-4.713%
O=C(c1ccncc1)N1C[C@@H]2CC[C@H](C1)N(S(=O)(=O)c1cccnc1)C2,Percent Effect,"30 µM, 30.03 µM",-9.354%
CCCN(C(=O)c1ccncc1)c1nc2c(s1)CCc1c-2cnn1C,Percent Effect,"30.3 µM, […]",55.53%
Cc1cc(SCC(=O)O)nc2nn(CC(F)F)c(C)c12,Percent Effect,"30.3 µM, […]",-20.88%
Cc1nccc(N[C@H]2CN(C(=O)CN3CCCC3=O)C[C@@H]2C(C)C)n1,Percent Effect,"30 µM, 30.03 µM",-19.05%
Cc1cc2occ(CC(=O)N3CCC4(CCCN(C)C4=O)C3)c2cc1Cl (stereo not given),Percent Effect,"30.3 µM, […]",2.516%
C1CC(NCC2CC2)CN(Cc2noc(C3CC3)n2)C1 (stereo not given),Percent Effect,"30.3 µM, […]",-4.666%
Cc1nc(C2(O)CCCNCC2)sc1CCOc1ccccc1.Cl (stereo not given),Percent Effect,"30.3 µM, […]",41.97%
COc1cc(-c2nc3c([nH]2)CCCNC3=O)cc(OC)c1OC,Percent Effect,"30 µM, 30.03 µM",-56.65%
